Experimental data from PubChem BioAssay AID1159580 (chemical genetic matrix, 2015).
Out of some 5,500 compounds screened, about 2,000 (36%) were called active. Inconclusive results (about 18%) are left out. No stated cut-off is given here; in the data, active means normalized growth mostly below about 0.91 (no sharp cut-off); inconclusive means no clear call, values can overlap the other calls; inactive means mostly above about 0.92. The list shows a part of the results.

Assay: chemical genetic growth profiling, strain panel (AID 1159580);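 further: tested at 20 µM; growth read once vehicle control cultures reached saturation at 30 °C; 1 = growth at the plate median or of vehicle wells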
Details: S. cerevisiae deletion strains, growth OD
[1] = locus YGR229C, strain SMI1, stronger effect = lower value
[2] = locus YJR075W, strain HOC1, stronger effect = lower value
[3] = locus YMR263W, strain SAP30, stronger effect = lower value
[4] = locus YMR307W, strain GAS1, stronger effect = lower value
[5] = locus YNL153C, strain GIM3, stronger effect = lower value
[6] = locus YNL322C, strain KRE1, stronger effect = lower value

Measured: normalized growth

CC(C)c1ccc2c(c1)c(SC(C)(C)C)c(CC(C)(C)C(=O)O)n2Cc1ccc(Cl)cc1
inactive: locus YAL040C, strain CLN3, stronger effect = lower value 1.02 | locus YCL061C, strain MRC1 (second series), stronger effect = lower value 1 | locus YDR363W, strain ESC2, stronger effect = lower value 1 | locus YER002W, strain NOP16, stronger effect = lower value 1.03 | [1] 1.03 | [2] 1.02 | [3] 1.01 | [4] 1 | locus YNL128W, strain TEP1, stronger effect = lower value 0.967 | [5] 0.972 | locus YNL175C, strain NOP13, stronger effect = lower value 1.01 | locus YNL197C, strain WHI3, stronger effect = lower value 1.01 | locus YNL224C, strain SQS1, stronger effect = lower value 1.01 | [6] 1.01 | locus YOR083W, strain WHI5 (second series), stronger effect = lower value 0.992

NC(=O)N[C@@H]1O[C@H](CO)[C@@H](O)[C@H](O)[C@H]1O
inactive: locus YAL013W, strain DEP1, stronger effect = lower value 1.03 | locus YBR229C, strain ROT2, stronger effect = lower value 1.01 | locus YCL061C, strain MRC1, stronger effect = lower value 0.987 | locus YDL101C, strain DUN1, stronger effect = lower value 0.994 | locus YDR150W, strain NUM1, stronger effect = lower value 0.992 | locus YEL061C, strain CIN8, stronger effect = lower value 1.02 | locus YGR078C, strain PAC10, stronger effect = lower value 0.993 | [1] 1 | locus YHR030C, strain SLT2, stronger effect = lower value 1 | locus YHR087W, strain rtc3, stronger effect = lower value 1.01 | locus YJL187C, strain SWE1, stronger effect = lower value 1.01 | locus YJR043C, strain POL32, stronger effect = lower value 0.975 | [2] 1 | locus YKL190W, strain CNB1, stronger effect = lower value 1.01 | locus YLR039C, strain RIC1, stronger effect = lower value 1.02 | locus YLR058C, strain SHM2 (second series), stronger effect = lower value 1.01 | locus YLR085C, strain ARP6, stronger effect = lower value 1.07 | locus YLR262C, strain YPT6, stronger effect = lower value 0.981 | locus YML094W, strain GIM5, stronger effect = lower value 1.02 | locus YMR219W, strain ESC1, stronger effect = lower value 1.01 | [3] 0.999 | [4] 1.02 | [5] 0.989 | locus YNL298W, strain CLA4 (second series), stronger effect = lower value 1.05 | [6] 1 | locus YNR030W, strain Alg12, stronger effect = lower value 1.02 | locus YPL055C, strain LGE1, stronger effect = lower value 1.04 | locus YPL241C, strain CIN2, stronger effect = lower value 1.04 | locus YPR135W, strain CTF4, stronger effect = lower value 0.98
